# An excerpt weighted towards active compounds, which were near 6.2% of everything screened.
# HT1080NT lethal: kills 2HG-producing HT-1080-NT fibrosarcoma cells. HT-1080-NT fibrosarcoma viability, CellTiter-Glo ATP luminescence, 48 h. Potency, µM (doses to about 46.1 µM), for inactives: at the highest dose activity, negative = less viability, usual class: cytotoxic. 360,000 tested, 1.6% active. AID 686970;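 further: NT is the 2HG producing partner of a matched IDH1 knockdown line; 0% = DMSO-treated cells and -100% = media-only wells without cells; nearly all actives have a fitted effect of over 55% in size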
#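 Viability of the 2HG-overproducing fibrosarcoma line after 48 hours of compound exposure at 37 degrees C was determined by luminescence with CellTiter-Glo, and concentration-effect curves were then fitted and categorized.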
# HT1080 IDH1KD tx: toxicity to HT-1080 IDH1 knockdown cells (counter line). HT-1080 IDH1 knockdown viability, ATP luminescence, 48 h. Potency, µM (highest dose often 46.1 µM), inactives show at the highest dose activity, negative = toxicity, most hits filed as cytotoxic. 360,000 tested, 2% active. AID 686971;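 further: 0% = DMSO wells and -100% = cell-free medium wells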
#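 IDH1KD HT-1080 cells, 750/well, RPMI + 5% FBS; compound pinned after 2 h settling; 48 h, 37 °C; CellTiter-Glo luminescence; % activity normalised to DMSO and no-cell wells; curves fitted, classed by r2 and efficacy.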
# S2 tox: viability counter-screen for ATXN expression inhibitors; S2 cells (HEK-293 line with an ATXN2-luciferase reporter) viability, CellTiter-Fluor protease fluorescence, 24 h; 400,000 tested, 0.49% active; Potency, µM (doses to about 56.7 µM), usual class: cytotoxic; further: nearly all actives have a fitted effect of over 40% in size
# KB-3-1 cytotox: KB-3-1 parental cell cytotoxicity; KB-3-1 viability, CellTiter-Glo ATP luminescence, 72 h; Potency, µM (top dose mostly 46.1 µM), actives largely listed as cytotoxic; 400,000 tested, 1.4% active; further: on the % scale 0 is the no-effect control and ±100 the full control effect; nearly all actives have a fitted effect of over 60% in size
#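 KB-3-1 cells, DMEM (no phenol red) + 10% FBS; compound by pin transfer, 72 h, 37 °C. Readout: CellTiter-Glo luminescence after 10 min. Data normalized, curve-fitted.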
# ATXN2 expr inh: reduces ATXN2 reporter expression in HEK-293 cells; 360,000 tested, 0.72% active; AID 1745845; Potency, µM (doses to about 57 µM), inactives show top-dose activity change, negative = inhibition, actives largely listed as inhibitors; HEK-293 ATXN2-luciferase reporter, luminescence, 24 h; further: on the % scale 0 is the no-effect control and ±100 the full control effect; nearly all actives have a fitted effect of over 55% in size
#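 ATXN2-luciferase reporter cells (luciferase flanked by upstream and downstream ATXN2 gene portions) were treated 24 h at 37 °C with compounds at up to 57 uM. SteadyGlo luminescence gave expression; GF-AFC fluorescence gave viability.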
# KB-V1 cytotox: kills drug-selected multidrug resistant KB-V1 cells; KB-V1 MDR cells viability, CellTiter-Glo, 72 h; Potency, µM (doses to about 46.1 µM), usual class: cytotoxic; 400,000 tested, 3.4% active; further: on the % scale 0 is the no-effect control and ±100 the full control effect; nearly all actives have a fitted effect of over 60% in size
#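 Cytotoxicity toward P-gp-expressing KB-V1 cells was determined as loss of CellTiter-Glo luminescence after 72 h at 37 degrees C. Compounds were tested in quantitative HTS format across a concentration range, with curves fitted to normalized data.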
# Active calls of the source: *; i = inactive; u = inconclusive; x = not tested or not shown; ! = not confirmed by another sample. The call rests on the fitted dose curve; in most records, active means well fitted curve in the direction sought with a large enough effect; inconclusive means small, poorly fitted or top-dose-only effect, or another doubt; inactive means no such curve, though single readings can be large; an effect the other way counts as inactive or inconclusive. Potency means the concentration at half of the fitted maximal effect.
SMILES,HT1080NT lethal,HT1080 IDH1KD tx,S2 tox,KB-3-1 cytotox,ATXN2 expr inh,KB-V1 cytotox
COc1ccc(CNC(=O)CS(=O)(=O)c2cccc3nsnc23)cc1,x,x,i,i,10.5%,i
CN(Cc1ccc(C(F)(F)F)cc1)C(=O)[C@H]1O[C@@H](n2ccc(=O)[nH]c2=O)[C@H](O)[C@@H]1O,25.6%,15.5%,i,i,8.1%,i
COc1ccc(-c2[nH]ncc2N=Nc2cc(C)cc(C)c2)cc1,18.4µM*,20.6µM*,u,u,-39.0%,u
O=C(NCCN1CCCC1)c1ccccc1Cl,-6.3%,6.4%,i,i,-10.2%,i
COc1ccc(Nc2cnn(-c3nc4ccccc4s3)c(=O)c2Cl)cc1,u,u,x,u,-16.7%,20.6µM*
COc1ccc([C@H]2CC(=O)C=C(c3ccnc4ccc(Cl)cc34)C2)cc1,18.4µM*,3.66µM*,u,u,0.0%,i
O=C(Nc1ccc(OC(F)F)cc1)c1nc(SCc2ccccc2F)ncc1Cl,x,x,x,i,x,i
O=C(Nc1ccc(Cl)cc1)c1ccc2c(c1)N(Cc1ccccc1)CCS2,x,x,u,i,14.5%,i
CCCOc1cccc(C2c3c(oc4ccc(F)cc4c3=O)C(=O)N2c2nc(C)c(C(C)=O)s2)c1 (centres undefined),x,x,i,i,7.0%,i
COC(=O)N1CCCCC1c1cc(C(=O)NCc2ccccc2)no1 (centres undefined),25.2%,17.3%,i,i,15.5%,i
Cc1nc(NC(=O)COC(=O)CNC(=O)c2ccco2)c(Cl)cc1Cl,2.2%,3.3%,i,i,-9.5%,i
O=C1CC(c2nc3ccccc3n2CCCOc2ccccc2)CN1c1ccc(F)cc1 (centres undefined),x,x,25.1µM*,u,-28.7%,i
Cc1ccc(C)c(NS(=O)(=O)c2ccc(-c3cnc(C4CC4)o3)cc2)c1,0.103µM*,0.164µM*,u,u,x,0.326µM*
Cc1cc(=O)[nH]c(N/N=C/c2ccc(-c3ccc(F)cc3)o2)n1,u,8.2µM*,i,u,26.0%,u
O=C(CCn1c(=S)[nH]c2ccccc2c1=O)N1CCCCC1,-1.0%,-1.3%,i,u,x,i
COc1ccc(-n2c(C)cc(C3=NNC(=NC4CC4)SC3)c2C)cc1,23.1µM*,20.6µM*,i,u,7.1%,u
Cc1ccc(NC(=O)Cn2nc(C)c([N+](=O)[O-])c2C)cc1C,0.2%,-12.6%,u,i,-5.2%,i
Cc1cccc(C)c1-n1ncc(C(=O)N2CCN(c3ccccn3)CC2)c1C1CCN(C(=O)OC(C)(C)C)CC1,x,x,i,i,u,i
OCCN(CCO)c1ccc(/C=C/c2ccnc3ccccc23)cc1,x,x,x,u,x,13µM*
O=C(c1cc2c(c(-c3cccc(-c4ccc(F)cc4)c3)n1)[C@H](CCO)N(C(=O)c1ccc3c(c1)OCO3)C2)N1CCOCC1,20.6µM*,u,i,i,-22.2%,u
CCCCCn1c(=O)[nH]c2cc(C(=O)N3CCN(c4cc(Cl)ccc4C)CC3)ccc2c1=O,x,x,i,i,10.5%,i
CCOC(=O)CN(C(=O)CNC(=O)c1cccs1)C(C(=O)NC1CCCCC1)c1cccs1 (centres undefined),17.3%,1.4%,u,i,3.1%,20.6µM*
CCOC(=O)c1cnc(-n2nc(C)cc2C)nc1NCCO,-0.3%,11.3%,i,i,-2.0%,u
CC1CCCCN1S(=O)(=O)c1ccc(C(=O)N(CCCN(C)C)c2nc3ccc(Br)cc3s2)cc1 (centres undefined),18.4µM*,u,x,u,u,23.1µM*
Nc1c(S(=O)(=O)c2ccccc2)c2nc3ccccc3nc2n1Cc1ccco1,-27.5%,-16.7%,i,u,-14.1%,23.1µM*
SMILES,HT1080NT lethal,HT1080 IDH1KD tx,S2 tox,KB-3-1 cytotox,ATXN2 expr inh,KB-V1 cytotox
COC(=O)c1cc(Cl)ccc1NC(=O)CSc1ncc(S(=O)(=O)c2ccc(Br)cc2)c(=O)[nH]1,x,x,i,i,-4.3%,u
Cc1ccccc1C1(CC(=O)N2CCOCC2)CC(=O)N(Cc2cccnc2)C1=O (centres undefined),x,x,i,x,x,x
CCOC(=O)C1(Cc2ccc(OC)cc2)CCN(C(=O)c2ccc3[nH]ccc3c2)CC1,13µM*,25.9µM*,i,u,x,i
CCOC(=O)c1c(CN2CCCCC2)oc2ccc(OC)cc12,-5.4%,-15.2%,i,i,u,9.2µM*!
Cc1sc2ncnc(NCc3cccs3)c2c1C,-15.6%,-16.8%,i,u,u,2.59µM*
CN(CC(=O)Nc1ccccc1Cl)C(=O)c1cccc(S(=O)(=O)N2CCN(c3ccccc3)CC2)c1,-8.8%,-20.4%,i,i,-28.9%,i
Cc1[nH]nc2c1C(c1cc(Br)cs1)C(C#N)=C(N)O2 (centres undefined),u,u,i,13µM*,-38.6%,16.4µM*
Cc1ccc(C(O)c2ncc(-c3ccc4ccccc4c3)[nH]2)c(C)c1 (centres undefined),-13.5%,-20.8%,u,i,12.6%,i
CCC(C)NC(=O)CN1C(=O)c2cccnc2Sc2ccccc21 (centres undefined),x,x,i,i,0.9%,i
CCCCc1oc2ccccc2c1C(=O)c1cc(I)c(OCCN(CC)CC)c(I)c1,u,u,x,i,28.2µM*!,i
CS(=O)(=O)c1ccc(Cl)c(NC(=O)COC(=O)CCN2C(=O)C3CC=CCC3C2=O)c1 (centres undefined),2.4%,8.6%,u,i,x,i
O=C(N/N=C/c1ccncc1)c1cc(C2CC2)nc2ccccc12,-7.4%,-9.6%,i,i,0.1%,i
CN(C)c1nc(N)nc(CSc2nc3cc(Cl)ccc3o2)n1,5.9%,23.4%,i,i,56.8%,i
Cc1oc2ccc(O)cc2c1C(=O)c1ccc(Br)cc1,u,u,i,i,13.6%,i
CCN(CCCNC(=O)C1CCC(=O)N1Cc1ccc(C)cc1)c1cccc(C)c1 (centres undefined),-3.8%,-1.8%,i,i,-9.2%,i
CC(C)CC1C(=O)N(Cc2cn(CCC3OCCO3)nn2)CCS(=O)(=O)N1Cc1ccc(-c2ccc(Cl)c(Cl)c2)cc1 (centres undefined),u,u,x,i,u,i
Nc1nc(N)c2cc(Sc3ccc(Cl)cc3)ccc2n1,2.59µM*,5.8µM*,x,u,x,u
OC(c1cccc(CN2CCCCC2)c1)c1ncc(-c2cccc3ccccc23)[nH]1 (centres undefined),16.4µM*,u,i,i,-9.5%,i
Cc1ccc(C(=O)N/N=C(/CC(=O)c2cccs2)C(F)(F)F)cc1,25.9µM*,u,u,u,-17.7%,u
COc1cc2c(cc1OC)C(c1ccccc1)N(C(=O)CCl)CC2 (centres undefined),u,u,x,4.11µM*,28.2µM*,9.2µM*

# Bioassay records: PubChem, National Center for Advancing Translational Sciences (NCATS)
